Test results as given in PubChem BioAssay (Tox21).
Several values for one entry are separate records, joined by “and”; a condition that tells them apart may be missing. Equal values may be shown once. Results filed as inconclusive are left out. Entries that show only a call come without a potency. Some structures have more than one record in an assay (separate samples or runs), and their calls can disagree. Activity calls are given as the source filed them. Unless noted, calls follow the shape of the full dose curve.

Assay: qHTS assay for small molecule agonists of the antioxidant response element (ARE) signaling pathway (AID 743202; active = well fitted activation curve with a large enough effect in the signal ratio in the repeat runs, not every such curve was filed as active; the % refers to the signal ratio; also: potency is read from the fitted curve at half-maximal effect)
Conditions: HepG2 ARE-bla reporter, beta-lactamase FRET, 16 h; series mostly up to 73.3 µM
Method in brief: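 An ARE-responsive beta-lactamase gene stably integrated in HepG2 cells serves as reporter. After 5 h plating and 16 h compound incubation at 37 C, fluorescence of the B/G FRET substrate was measured.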

Structure (SMILES)	Potency
NC(=O)NO	inactive
c1ccc2[nH]c(-c3cscn3)nc2c1	inactive
NC(=O)N/N=C/c1ccc([N+](=O)[O-])o1	inactive and 11.9 µM (active)
CC1=NN(c2ccccc2)C(=O)C1	inactive
C[C@]12C[C@H](O)[C@H]3[C@@H](CCC4=CC(=O)CC[C@@]43C)[C@@H]1CC[C@@H]2C(=O)CO	inactive
CCn1cc(C(=O)O)c(=O)c2ccc(C)nc21	inactive
CC(=O)/C=C/C1=C(C)CCCC1(C)C	inactive
COc1ccccc1NC(=O)CC(C)=O	inactive
CC(C)=CCC/C(C)=C/CO	inactive
O=C(OCc1ccccc1)c1ccccc1	inactive
O=C(O)CN(CC(=O)O)CC(=O)O	55.3 µM (active) and inactive
CCCCOCCOCCSC#N	inactive
C#C[C@]1(O)CC[C@H]2[C@@H]3CCc4cc(O)ccc4[C@H]3CC[C@@]21C	inactive
NC(=O)c1ccc([N+](=O)[O-])cc1Cl	inactive
Cc1c(N(C)C)c(=O)n(-c2ccccc2)n1C	inactive
COc1ccc(C(=O)c2ccccc2)c(O)c1	inactive
C[C@]12C=CC(=O)C=C1CC[C@@H]1[C@@H]2C(=O)C[C@@]2(C)[C@H]1CC[C@]2(O)C(=O)CO	inactive
O=c1cc[nH]c(=O)[nH]1	inactive
CC(C)(C)CC(C)(C)c1ccc(O)c(-n2nc3ccccc3n2)c1	inactive

Assay: qHTS assay for small molecule agonists of the antioxidant response element (ARE) signaling pathway - cell viability counter screen (AID 743203); also: nearly all actives have a fitted effect of over 55% in size; also: potency is read from the fitted curve at half-maximal effect
Conditions: ARE-bla HepG2 viability, CellTiter-Glo luminescence, 16 h; series mostly up to 73.3 µM
Method in brief: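 ARE-bla HepG2 cells were plated, rested 5 h at 37C/5% CO2, then exposed to compounds in DMSO for 16 h. Viability was read as CellTiter-Glo luminescence after 30 min at room temperature, in the same wells as the ARE screen.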

Structure (SMILES)	Potency
CO[C@H]1C=CO[C@@]2(C)Oc3c(C)c(O)c4c(O)c(c(/C=N/N5CCN(C)CC5)c(O)c4c3C2=O)NC(=O)/C(C)=C\C=C[C@H](C)[C@H](O)[C@@H](C)[C@@H](O)[C@@H](C)[C@H](OC(C)=O)[C@@H]1C	inactive
NC(=O)NO	inactive
CC1=C(/C=C/C(C)=C/C=C/C(C)=C/C(=O)O)C(C)(C)CCC1	inactive
NCCNc1cccc2ccccc12	inactive
c1ccc2[nH]c(-c3cscn3)nc2c1	inactive
O=C1OC(c2ccc(O)cc2)(c2ccc(O)cc2)c2ccccc21	inactive
NC(=O)N/N=C/c1ccc([N+](=O)[O-])o1	inactive and 54.5 µM (active)
CC1=NN(c2ccccc2)C(=O)C1	inactive
Cc1cccc(Nc2cc(Cl)nc(SCC(=O)O)n2)c1C	inactive
CCc1cc(C(N)=S)ccn1	inactive
C[C@]12C[C@H](O)[C@H]3[C@@H](CCC4=CC(=O)CC[C@@]43C)[C@@H]1CC[C@@H]2C(=O)CO	inactive
CCn1cc(C(=O)O)c(=O)c2ccc(C)nc21	inactive
CC(=O)/C=C/C1=C(C)CCCC1(C)C	inactive
COc1ccccc1NC(=O)CC(C)=O	inactive
CC(C)=CCC/C(C)=C/CO	inactive
C[C@]12CC[C@@H]3c4ccc(O)cc4C[C@@H](CCCCCCCCCS(=O)CCCC(F)(F)C(F)(F)F)[C@H]3[C@@H]1CC[C@@H]2O (stereo partly drawn)	inactive
O=C(OCc1ccccc1)c1ccccc1	inactive
O=C(O)CN(CC(=O)O)CC(=O)O	inactive
CCCCOCCOCCSC#N	inactive
C#C[C@]1(O)CC[C@H]2[C@@H]3CCc4cc(O)ccc4[C@H]3CC[C@@]21C	inactive
NC(=O)c1ccc([N+](=O)[O-])cc1Cl	inactive
C[C@]12CC[C@@H]3c4ccc(O)cc4CC[C@H]3[C@@H]1CCC2=O	inactive
Cc1c(N(C)C)c(=O)n(-c2ccccc2)n1C	inactive
COc1ccc(C(=O)c2ccccc2)c(O)c1	inactive
NC(=O)OCC(COC(N)=O)c1ccccc1	inactive
COc1ccc(O)cc1	inactive
C[C@]12C=CC(=O)C=C1CC[C@@H]1[C@@H]2C(=O)C[C@@]2(C)[C@H]1CC[C@]2(O)C(=O)CO	inactive
O=c1cc[nH]c(=O)[nH]1	inactive
CC(C)(C)CC(C)(C)c1ccc(O)c(-n2nc3ccccc3n2)c1	inactive
C/C=C/c1ccc(O)c(OC)c1	inactive

Assay: qHTS assay for small molecule activators of the heat shock response signaling pathway - cell viability counter screen (AID 743209; active = well fitted cell-killing curve with a large enough effect in the repeat runs; also: nearly all actives have a fitted effect of over 50% in size)
Conditions: HSE-bla HeLa viability, CellTiter-Glo luminescence, 5 h; series mostly up to 62.6 µM
Method in brief: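 HSE-bla HeLa cells plated overnight, then exposed to Tox21 compounds (23 nL in DMSO) for 5 h at 37 C. After the bla reporter read, CellTiter-Glo was added in the same wells and luminescence read after 30 min at room temperature.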

Structure (SMILES)	outcome
CO[C@H]1C=CO[C@@]2(C)Oc3c(C)c(O)c4c(O)c(c(/C=N/N5CCN(C)CC5)c(O)c4c3C2=O)NC(=O)/C(C)=C\C=C[C@H](C)[C@H](O)[C@@H](C)[C@@H](O)[C@@H](C)[C@H](OC(C)=O)[C@@H]1C	inactive
NC(=O)NO	inactive
NCCNc1cccc2ccccc12	inactive
c1ccc2[nH]c(-c3cscn3)nc2c1	inactive
O=C1OC(c2ccc(O)cc2)(c2ccc(O)cc2)c2ccccc21	inactive
NC(=O)N/N=C/c1ccc([N+](=O)[O-])o1	inactive
CC1=NN(c2ccccc2)C(=O)C1	inactive
Cc1cccc(Nc2cc(Cl)nc(SCC(=O)O)n2)c1C	inactive
CCc1cc(C(N)=S)ccn1	inactive
C[C@]12C[C@H](O)[C@H]3[C@@H](CCC4=CC(=O)CC[C@@]43C)[C@@H]1CC[C@@H]2C(=O)CO	inactive
CCn1cc(C(=O)O)c(=O)c2ccc(C)nc21	inactive
CC(=O)/C=C/C1=C(C)CCCC1(C)C	inactive
COc1ccccc1NC(=O)CC(C)=O	inactive
CC(C)=CCC/C(C)=C/CO	inactive
C[C@]12CC[C@@H]3c4ccc(O)cc4C[C@@H](CCCCCCCCCS(=O)CCCC(F)(F)C(F)(F)F)[C@H]3[C@@H]1CC[C@@H]2O (stereo partly drawn)	inactive
O=C(OCc1ccccc1)c1ccccc1	inactive
O=C(O)CN(CC(=O)O)CC(=O)O	inactive
CCCCOCCOCCSC#N	inactive
C#C[C@]1(O)CC[C@H]2[C@@H]3CCc4cc(O)ccc4[C@H]3CC[C@@]21C	inactive
NC(=O)c1ccc([N+](=O)[O-])cc1Cl	inactive
C[C@]12CC[C@@H]3c4ccc(O)cc4CC[C@H]3[C@@H]1CCC2=O	inactive
Cc1c(N(C)C)c(=O)n(-c2ccccc2)n1C	inactive
COc1ccc(C(=O)c2ccccc2)c(O)c1	inactive
NC(=O)OCC(COC(N)=O)c1ccccc1	inactive
COc1ccc(O)cc1	inactive
C[C@]12C=CC(=O)C=C1CC[C@@H]1[C@@H]2C(=O)C[C@@]2(C)[C@H]1CC[C@]2(O)C(=O)CO	inactive
O=c1cc[nH]c(=O)[nH]1	inactive
CC(C)(C)CC(C)(C)c1ccc(O)c(-n2nc3ccccc3n2)c1	inactive
C/C=C/c1ccc(O)c(OC)c1	inactive
